High-throughput results (PubChem BioAssay)
rCAG binder: molecules binding r(CAG) RNA repeats. inhibition, % at 3 µM. r(CAG) RNA repeat, TO-PRO-1 dye displacement fluorescence. actives 1.3% (n = 370,000). AID 651821;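 active = inhibition above the plate cutoff, the mean of all test compounds on that plate plus 3 SD, cut at about 35% in these data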;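 also: higher means more dye released from RNA so lower well fluorescence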
DNMT1 block: blocks human DNA methyltransferase DNMT1; inhibition (reported as % activation of signal), % at 10 µM; DNMT1 molecular beacon, Hinp1I cleavage, fluorescence; P26358; actives 0.83% (n = 360,000); in the data active = inhibition above about 50%
MBD2 inh: MBD2-methylated oligo binding inhibition; Q9UBB5; TR-FRET, MBD2 binding to methylated oligonucleotide; inhibition, % at 4.4 µM; actives 0.31% (n = 370,000); AID 686964; in the data active = inhibition above about 13%
PG9 Ab binder: binds the HIV-1 gp120 antibody PG9 | TR-FRET gp120-PG9 antibody binding | inhibition, % at 6.7 µM | actives 0.43% (n = 360,000) | AID 624416; in the data active = inhibition above about 8.5%
UHRF1 MBD2 ctr: blocks human UHRF1 binding to methylated DNA; Q96T88; UHRF1 binding to methylated oligo, TR-FRET; inhibition, % at 4.4 µM; actives 0.75% (n = 370,000); in the data active = inhibition above about 21%;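 also: UHRF1 SRA domain binding a hemimethylated CpG hairpin DNA probe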
Target sequence (Q96T88 whole entry, looked up, the tested form may be a part): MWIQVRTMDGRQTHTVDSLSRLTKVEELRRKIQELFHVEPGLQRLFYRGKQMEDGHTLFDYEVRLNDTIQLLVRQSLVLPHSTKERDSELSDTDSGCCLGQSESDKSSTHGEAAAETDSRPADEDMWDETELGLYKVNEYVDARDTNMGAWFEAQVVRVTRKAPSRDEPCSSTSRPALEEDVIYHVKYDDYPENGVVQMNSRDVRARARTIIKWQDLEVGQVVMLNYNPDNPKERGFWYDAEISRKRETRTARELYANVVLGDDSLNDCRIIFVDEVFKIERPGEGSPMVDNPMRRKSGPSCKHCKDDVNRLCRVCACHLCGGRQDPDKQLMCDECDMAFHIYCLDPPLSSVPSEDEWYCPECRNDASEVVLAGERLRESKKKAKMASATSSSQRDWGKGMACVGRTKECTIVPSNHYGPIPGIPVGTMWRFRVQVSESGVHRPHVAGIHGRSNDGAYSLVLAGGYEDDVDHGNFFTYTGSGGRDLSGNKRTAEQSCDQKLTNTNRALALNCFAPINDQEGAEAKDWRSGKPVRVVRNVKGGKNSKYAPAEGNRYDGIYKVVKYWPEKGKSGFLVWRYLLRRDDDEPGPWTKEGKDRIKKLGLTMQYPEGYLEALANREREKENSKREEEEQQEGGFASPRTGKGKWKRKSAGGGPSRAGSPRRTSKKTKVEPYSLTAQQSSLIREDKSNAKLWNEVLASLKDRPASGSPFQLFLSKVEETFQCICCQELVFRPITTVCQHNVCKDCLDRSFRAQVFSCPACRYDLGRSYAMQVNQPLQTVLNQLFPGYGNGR
LEDGF integ inh: blocks HIV-1 LEDGF/p75-dependent DNA integration; AID 743269; TR-FRET IN-LEDGF/p75 DNA integration, Eu/Cy5; inhibition, % at 3.7 µM; actives 0.64% (n = 370,000);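 active = inhibition above the screen-wide mean plus 3 SD, cut at about 13% in these data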;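 also: signal is the Cy5 over europium emission ratio at 671 and 618 nm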
Beacon interf DR: counter-screen for DNMT1 inhibitors: spectral interference, dose response | 200 tested, under 10 active | shares compounds with DNMT1 block | AID 602382 | molecular beacon fluorescence | IC50, µM; call rule not given here
DNMT1 inh conf: confirmation of human DNMT1 inhibitors | DNMT1 molecular beacon HinP1I cleavage, fluorescence | shares compounds with DNMT1 block | AID 602385 | actives 8% (n = 2,300) | inhibition, % at 10 µM;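 active = average inhibition of at least 30% in the single-concentration confirmation test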
Beacon interf: beacon fluorescence artifact counter-screen; shares compounds with DNMT1 block; DNMT1 molecular beacon spectral interference counterscreen, fluorescence 485/520; activation (fluorescence interference), % at 10 µM; actives 1% (n = 2,300); AID 602387;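 active = activation of at least 30% at 10 µM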;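 also: DNMT1 catalytic domain with a HinP1I cleavage step and a FAM/dabcyl DNA beacon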
rCAG bind conf: r(CAG) RNA repeat binding, confirmation. TO-PRO-1 dye displacement fluorescence. shares compounds with rCAG binder. inhibition, % at 3 µM. actives 70% (n = 4,300);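 active = inhibition above a per-plate cutoff, the mean inhibition of sample wells plus 3 SD, cut at about 35% in these data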;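 also: loss of TO-PRO-1 fluorescence as compound displaces dye from 1x1 AA loop RNA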
dCAG dye counter: disrupts DNA CAG TO-PRO-1 complex, flagging rCAG hits; shares compounds with rCAG binder; actives 94% (n = 4,300); d(CAG) DNA oligo TO-PRO-1 dye displacement, fluorescence; inhibition, % at 3 µM;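 active = inhibition above its plate's cutoff, the mean test-well inhibition plus 3 SD, cut at about 4.8% in these data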;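 also: hits displace the dye from DNA and so lower well fluorescence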
UHRF1 ctr MBD2: UHRF1 methyl-oligo binding inhibition as MBD2 counter-screen; inhibition, % at 4.4 µM; UHRF1 binding to methylated oligonucleotide, TR-FRET; actives 25% (n = 1,000); shares compounds with MBD2 inh; in the data active = inhibition above about 21%;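 also: UHRF1 SRA domain binding a labeled hemimethylated CpG hairpin DNA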
MBD2 confirm: MBD2-DBD methyl-DNA binding inhibition, TR-FRET confirmation | shares compounds with MBD2 inh | TR-FRET MBD2-DBD binding to methylated oligonucleotide | inhibition, % at 4.4 µM | actives 26% (n = 1,000) | AID 720531
IN multimer up: HIV-1 integrase multimerization activation, counter-screen. shares compounds with LEDGF integ inh. TR-FRET HIV-1 integrase multimerization, biochemical. activation, % at 7.7 µM. actives 17% (n = 2,000); in the data active = activation above about 8.9%
TR-FRET interf: optically interferes with TR-FRET readout in LEDGF counter-screen. shares compounds with LEDGF integ inh. TR-FRET optical interference counterscreen, HIV-1 IN multimerization. inhibition, % at 7.7 µM. 2,000 tested, under 10 active;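 active = inhibition above the mean over all tested compounds plus 3 SD, which no compound reached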
IN-LEDGF confirm: LEDGF/p75-dependent HIV-1 integration inhibition, confirmation; AID 1053136; actives 36% (n = 2,000); inhibition, % at 3.7 µM; shares compounds with LEDGF integ inh; TR-FRET LEDGF/p75-dependent HIV-1 integration, biochemical
Each line names hits and unclear results; the compound was inactive in the other large screens (follow-up assays come after a bar, where shown). Rows were chosen to be rich in hits. Some 3.5% of all compounds tested hit in one or more screens of this group. Rule as the data show it, unless noted: active = inhibition above about 14%; inactive = the rest.

C[C@H]1C2CC(OC(=O)Nc3ccc(F)cc3)C(C2)[C@H]2CCCCN21 (stereo partly specified)	none (no result: DNMT1 block, PG9 Ab binder)
COC1=C(N)C(=O)c2nc(C)ccc2C1=O	DNMT1 block 78, LEDGF integ inh 20 | Beacon interf DR inactive | DNMT1 inh conf 53 | Beacon interf inactive | IN multimer up inactive | TR-FRET interf inactive | IN-LEDGF confirm 44
COCCn1c(C)cc(C(=O)COC(=O)c2ccc(Cl)c(S(N)(=O)=O)c2)c1C	none
CCOC(=O)c1ccccc1NC(=O)CN1C(=O)NC(C)(CCc2ccccc2)C1=O (stereo unspecified)	none
O=C(CCl)N1N=C(c2ccco2)CC1c1ccco1 (stereo unspecified)	DNMT1 block 87, UHRF1 MBD2 ctr 33, LEDGF integ inh 49 | DNMT1 inh conf inactive | Beacon interf inactive | IN multimer up inactive | TR-FRET interf inactive | IN-LEDGF confirm inactive
CCOC(=O)C1=C(c2ccccc2)N=c2s/c(=C\c3ccco3)c(=O)n2C1c1cccs1 (stereo unspecified)	rCAG binder 44, DNMT1 block 58, LEDGF integ inh 16 | DNMT1 inh conf inactive | Beacon interf inactive | rCAG bind conf inactive | dCAG dye counter 20 | IN multimer up inactive | TR-FRET interf inactive | IN-LEDGF confirm 23
CCCOc1ccc(Cc2nn3c(=O)/c(=C/c4ccco4)sc3nc2=O)cc1	DNMT1 block 86, UHRF1 MBD2 ctr 23, LEDGF integ inh 27 | DNMT1 inh conf inactive | Beacon interf inactive | IN multimer up inactive | TR-FRET interf inactive | IN-LEDGF confirm 15
O=C(CCN1CCN(c2ccccc2)CC1)N/N=C/c1ccc(O)c(O)c1O	rCAG binder 56, DNMT1 block 79, UHRF1 MBD2 ctr 27, LEDGF integ inh 42 | DNMT1 inh conf inactive | Beacon interf inactive | rCAG bind conf 45 | dCAG dye counter 21 | IN multimer up 49 | TR-FRET interf inactive | IN-LEDGF confirm 73
CCOC(=O)n1c2ccccc2c(=O)n1CCO	none
O=C(C1CCN(S(=O)(=O)c2ccc(-n3cnnn3)cc2)CC1)N1CCCCC1	none
COc1ccc(C(=O)NCC(=O)Nc2ccc(-c3ccccc3)cc2)cc1	DNMT1 block 53, LEDGF integ inh 18 | DNMT1 inh conf inactive | Beacon interf inactive | IN multimer up 11 | TR-FRET interf inactive | IN-LEDGF confirm inactive
CN(C)S(=O)(=O)c1ccc2nc(COCc3nc4ccc(S(=O)(=O)N(C)C)cc4[nH]3)[nH]c2c1	none (no result: rCAG binder, DNMT1 block, PG9 Ab binder)
O=C(O)CCN1C(=O)/C(=C/c2ccc(-c3nc4ccccc4s3)o2)SC1=S	rCAG binder 55, DNMT1 block 99, LEDGF integ inh 17 | Beacon interf DR inactive | DNMT1 inh conf 47 | Beacon interf inactive | rCAG bind conf 85 | dCAG dye counter 53 | IN multimer up inactive | TR-FRET interf inactive | IN-LEDGF confirm 16
CC1=C(C(=O)N(C)C)CC(CC(=O)NCCc2ccccn2)C(=O)N1Cc1ccc(F)cc1 (stereo unspecified)	none
CCOC(=O)C1=C(O)/C(=C/c2ccc(CNC(=O)C(=O)Nc3ccc(C)cc3)o2)N=C1C	rCAG binder 49, DNMT1 block 90, LEDGF integ inh 35 | DNMT1 inh conf inactive | Beacon interf inactive | rCAG bind conf inactive | dCAG dye counter 11 | IN multimer up inactive | TR-FRET interf inactive | IN-LEDGF confirm inactive
CC1(C)Cc2c(sc(NC(=O)c3ccc(C(=O)c4ccccc4)cc3)c2C#N)C(C)(C)N1	none
CCCOc1ccc(/C=c2\sc3nc(-c4ccco4)nn3c2=O)cc1OCC	DNMT1 block 73, MBD2 inh 31, UHRF1 MBD2 ctr 31, LEDGF integ inh 13 | DNMT1 inh conf inactive | Beacon interf inactive | UHRF1 ctr MBD2 inactive | MBD2 confirm inactive | IN multimer up inactive | TR-FRET interf inactive | IN-LEDGF confirm inactive
CC1(C)CC(=O)C=C(c2ccc(-c3ccc4[nH]ccc4c3)cc2)C1=O	none
CC(C)C[C@H]1COc2cc(Br)ccc2S(=O)(=O)N1Cc1cn(Cc2ccc(F)cc2)nn1	none (no result: DNMT1 block, PG9 Ab binder)
COC(=O)C1=C(O)/C(=C\c2ccc(CNC(=O)C(=O)Nc3ccc(C)c(C)c3)o2)N=C1C	rCAG binder 56, DNMT1 block 86, LEDGF integ inh 41 | DNMT1 inh conf inactive | Beacon interf inactive | rCAG bind conf inactive | dCAG dye counter 12 | IN multimer up inactive | TR-FRET interf inactive | IN-LEDGF confirm inactive
CCOC(=O)C(C)N1C(=O)S/C(=C\c2ccc(-c3ccccc3C(=O)O)o2)C1=O (stereo unspecified)	rCAG binder 37, DNMT1 block 100, MBD2 inh 31, UHRF1 MBD2 ctr 55, LEDGF integ inh 18 | Beacon interf DR inactive | DNMT1 inh conf 45 | Beacon interf inactive | rCAG bind conf 40 | dCAG dye counter 12 | UHRF1 ctr MBD2 49 | MBD2 confirm 16 | IN multimer up inactive | TR-FRET interf inactive | IN-LEDGF confirm 18
C(=C\c1ccco1)/c1ccc2ccccc2n1	DNMT1 block 80, UHRF1 MBD2 ctr 25, LEDGF integ inh 18 | DNMT1 inh conf inactive | Beacon interf inactive | IN multimer up 17 | TR-FRET interf inactive | IN-LEDGF confirm 37
